“And” between values parts separate entries of the source, which are not always exact repeats. Equal entries are not always repeated. The source made the active and inactive calls.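 How the source made its calls, unless noted: active means compounds whose cell count with miR-34 switched on is under 0.7 times the count with it off; inactive means the rest.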
Key:
[1] = viability loss with induced miR-34 in A549 – imaging, A549 dox-inducible miR-34, nuclei and caspase counts, primary screen (AID 1347080); conditions: A549 miR-34 inducible, Hoechst nuclei count, 48 h
[2] = target: NAD(+) hydrolase SARM1 (Homo sapiens) (UniProt Q6SZW1); assay: blocking NAD cleavage by SARM1 SAM-TIR – cell lysate, NAD-Glo luminescence (AID 1508614;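 active means compound whose remaining NAD level is above about 45 nM, limit read from the data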); conditions: SAM-TIR HEK293T lysate NADase, at 1 µM, stronger effect = higher value
[3] = target: Mitogen-activated protein kinase 7 (Homo sapiens) (UniProt Q13164); assay: Gal4-ERK5 driven luciferase induction – cell-based, HTS, primary screen (AID 1508626;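 active means luciferase signal above three times the same-plate solvent-only control wells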;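 further: luciferase driven by Gal4-ERK5 fusion binding five Gal4 sites before minimal TATA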); conditions: HeLa Gal4-ERK5 transactivation, 18 h, at 5 µM, stronger effect = higher value
[4] = MELAS cybrid and Rieske KO viability enhancers – cell-based, MELAS cybrids, Rieske KO mouse fibroblasts, CellTiter-Glo, primary screen (AID 1508586;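 active means mean z-score across replicates of 1.96 or higher in either the MELAS or the Rieske mutant cell line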;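 further: z relative to plate mean and SD of compound and empty wells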); conditions: low glucose
[5] = galactose survival enhancers in mitochondrial complex I cybrids – cell-based, galactose medium, ATP luminescence, primary screen (AID 1645843;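 active means z-score of at least 1.8 in each of two replicates, scored against plate mean and spread of sample wells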;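 further: positive z means more ATP and so rescue of galactose-driven cybrid death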); conditions: complex I mutant cybrid cells, 72 h, stronger effect = higher value
[6] = chitosan synthesis blockers in C. neoformans – flow cytometry, Cibacron Brilliant Red staining (AID 1347148; call rule not given here;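 further: compound exposure lasted three days at 37 degrees C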); conditions: Cryptococcus neoformans chitosan, stronger effect = lower value; at 10 µM unless noted
[7] = blockers of cellular phospholipid synthesis – cell-based, LOPAC library, screen 4, primary screen (AID 1347384; call rule not given here); conditions: animal cells, phospholipid biosynthesis inhibition screen; at 10 µM
[8] = stronger effect = lower value, cell number ratio, induced over uninduced
[9] = measured here: relative caspase fold change +Dox/-Dox
[10] = measured here: total cells with miR-34 induction, stronger effect = lower value
[11] = measured here: total cells without miR-34 induction
[12] = MELAS cybrid survival, CellTiter-Glo 48 h, stronger effect = higher value
[13] = Rieske KO mouse fibroblast survival, CellTiter-Glo 72 h

NAD(+) hydrolase SARM1 (Homo sapiens), sequence (Q6SZW1 whole entry, looked up, the tested form may be a part): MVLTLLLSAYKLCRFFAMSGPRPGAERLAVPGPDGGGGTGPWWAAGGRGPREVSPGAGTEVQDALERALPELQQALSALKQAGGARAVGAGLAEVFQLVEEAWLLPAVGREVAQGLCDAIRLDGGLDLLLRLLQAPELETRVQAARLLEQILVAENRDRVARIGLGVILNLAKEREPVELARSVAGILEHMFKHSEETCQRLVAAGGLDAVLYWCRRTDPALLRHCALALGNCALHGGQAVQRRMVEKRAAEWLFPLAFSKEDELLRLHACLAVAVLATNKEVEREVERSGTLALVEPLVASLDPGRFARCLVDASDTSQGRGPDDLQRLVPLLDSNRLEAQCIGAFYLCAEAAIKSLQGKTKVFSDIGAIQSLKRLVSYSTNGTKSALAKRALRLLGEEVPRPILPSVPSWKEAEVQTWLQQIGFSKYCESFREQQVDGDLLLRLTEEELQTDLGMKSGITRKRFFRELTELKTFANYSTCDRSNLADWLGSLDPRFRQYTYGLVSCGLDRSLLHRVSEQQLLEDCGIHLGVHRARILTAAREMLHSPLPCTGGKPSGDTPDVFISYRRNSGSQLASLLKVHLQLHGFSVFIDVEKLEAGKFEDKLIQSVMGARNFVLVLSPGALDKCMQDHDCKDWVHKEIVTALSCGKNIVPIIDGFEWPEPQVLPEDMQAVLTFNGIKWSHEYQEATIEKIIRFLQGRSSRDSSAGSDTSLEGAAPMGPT
Mitogen-activated protein kinase 7 (Homo sapiens), sequence (Q13164 whole entry, looked up, the tested form may be a part): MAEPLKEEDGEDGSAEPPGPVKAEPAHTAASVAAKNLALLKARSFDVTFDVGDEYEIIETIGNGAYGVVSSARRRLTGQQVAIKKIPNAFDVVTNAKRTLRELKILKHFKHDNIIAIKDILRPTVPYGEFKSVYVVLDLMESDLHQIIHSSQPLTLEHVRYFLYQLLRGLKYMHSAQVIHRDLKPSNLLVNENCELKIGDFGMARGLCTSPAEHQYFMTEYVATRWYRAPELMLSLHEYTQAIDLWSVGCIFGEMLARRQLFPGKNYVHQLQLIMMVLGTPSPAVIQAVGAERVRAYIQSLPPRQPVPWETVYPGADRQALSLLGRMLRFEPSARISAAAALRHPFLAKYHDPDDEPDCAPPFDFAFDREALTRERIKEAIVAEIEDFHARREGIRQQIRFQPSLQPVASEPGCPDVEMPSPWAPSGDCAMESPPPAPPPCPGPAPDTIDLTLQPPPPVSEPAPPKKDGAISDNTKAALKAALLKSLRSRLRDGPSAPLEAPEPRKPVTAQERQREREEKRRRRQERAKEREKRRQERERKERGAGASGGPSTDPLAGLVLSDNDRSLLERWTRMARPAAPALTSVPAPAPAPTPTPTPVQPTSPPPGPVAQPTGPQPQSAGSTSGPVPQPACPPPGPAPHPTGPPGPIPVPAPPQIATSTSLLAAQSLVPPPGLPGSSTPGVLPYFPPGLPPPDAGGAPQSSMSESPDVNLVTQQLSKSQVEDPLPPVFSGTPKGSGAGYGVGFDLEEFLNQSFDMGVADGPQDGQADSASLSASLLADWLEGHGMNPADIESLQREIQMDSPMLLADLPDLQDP

SMILES	fold change [1, 8]	fold change [1, 9]	cell count [1, 10]	cell count [1, 11]	remaining NAD [2]	luciferase signal [3]	z-score [4, 12]	z-score [4, 13]	z-score [5]	fold fluorescence [6]	outcome [7]
Cc1cc(C(C)(C)C)c(O)c(C(C)(C)C)c1	0.871 (inactive)	0.986	10700	12300	10 nM (inactive)	20 AU (inactive)					
CCOC(N)=O	0.875 (inactive)	3.55	11200	12800	10 nM (inactive)	24 AU (inactive)					
CC(=O)OCC1=C(C(=O)O)N2C(=O)[C@@H](NC(=O)CSc3ccncc3)[C@H]2SC1	0.915 (inactive)	4.65	11600	12700	10 nM (inactive)	32 AU (inactive)					
NC1CCN(c2nc3c(cc2F)c(=O)c(C(=O)O)cn3-c2ccc(F)cc2F)C1 (stereo not given)	0.986 (inactive) and 0.879 (inactive)	1.53 and 1.43	9740 and 8420	9880 and 9570			-0.38 (inactive) and 0.118 (inactive)	-2.21 and -0.244	0.62 (inactive) and -0.04 (inactive)		
C[C@@H]1CN(c2c(F)c(F)c3c(=O)c(C(=O)O)cn(C4CC4)c3c2F)C[C@H](C)N1	0.896 (inactive)	0.855	8680	9690	10 nM (inactive)						
CC(=O)Nc1ccc(S(=O)(=O)Nc2ccc([N+](=O)[O-])cc2)cc1	0.908 (inactive)	3.51	11400	12500	10 nM (inactive)	24 AU (inactive)					
COc1ccc(C2C(=O)c3ccccc3C2=O)cc1	0.879 (inactive)	2.05	11100	12700	10 nM (inactive)	172 AU (inactive)					
NC(=O)NC(=O)Cc1ccccc1	0.88 (inactive)	0.863	11800	13400	10 nM (inactive)	160 AU (inactive)					
CCC(=O)O[C@H]1[C@H](O[C@@H]2[C@@H](C)[C@H](O[C@H]3C[C@@](C)(OC)[C@@H](O)[C@H](C)O3)[C@@H](C)C(=O)O[C@H](CC)[C@@](C)(O)[C@H](O)[C@@H](C)C(=O)[C@H](C)C[C@@]2(C)O)O[C@H](C)C[C@@H]1N(C)C	0.893 (inactive)	3.7	11600	12900	10 nM (inactive)	180 AU (active)					
O=C(O)CCCCC1CCSS1 (stereo not given)	1.15 (inactive)	0.668	6920	6020	10 nM (inactive)						
CCOC(=O)C1=C(C)NC(C)=C(C(=O)OCC)C1c1ccccc1/C=C/C(=O)OC(C)(C)C	0.814 (inactive)	0.737	7100	8720			-0.103 (inactive) and 0.874 (inactive)	0.213 and 0.0479	-1.98 (inactive)		
Nc1ccc(C(=O)Oc2ccccc2)c(O)c1	0.872 (inactive)	1.07	9720	11100	10 nM (inactive)	84 AU (inactive)					
Nc1ccc(C(=O)O)cc1	0.846 (inactive)	0.809	10600	12500	10 nM (inactive)	40 AU (inactive)					
Oc1ccc(Cl)c2cccnc12	0.902 (inactive)	0.654	10900	12000	10 nM (inactive)	60 AU (inactive)					
O=C(O)c1cc(O)c(O)c(O)c1	0.943 (inactive)	4.52	11500	12200	10 nM (inactive)	100 AU (inactive)					
CC1(C)S[C@@H]2[C@H](NC(=O)C(C(=O)O)c3ccccc3)C(=O)N2[C@H]1C(=O)O (stereo not given in full)	0.874 (inactive)	0.602	11000	12600	10 nM (inactive)	84 AU (inactive)					
OCc1ccccc1O	0.861 (inactive)	4.19	10600	12400	10 nM (inactive)	28 AU (inactive)					
CN(CCCN1c2ccccc2CCc2ccccc21)CC(=O)c1ccc(Cl)cc1	0.782 (inactive) and 0.894 (inactive)	1.92 and 1.33	5730 and 6590	7330 and 7370			0.202 (inactive)	0.354	-1.82 (inactive) and -0.185 (inactive)		
CO[C@@]1(NC(=O)C(C(=O)O)c2ccc(O)cc2)C(=O)N2C(C(=O)O)=C(CSc3nnnn3C)CO[C@@H]21 (stereo not given in full)	0.852 (inactive)	0.729	11300	13300	10 nM (inactive)	32 AU (inactive)					
Cc1cc2nc3c(=O)[nH]c(=O)nc-3n(C[C@H](O)[C@H](O)[C@H](O)CO)c2cc1C	0.873 (inactive)	1.61	7920	9080	10 nM (inactive)	80 AU (inactive)					
O=C1C(O)=C(O)C(=O)C(O)=C1O	0.863 (inactive) and 0.913 (inactive)	1.35 and 4.01	9350 and 12000	10800 and 13100	10 nM (inactive)	20 AU (inactive)					
CCCCCCc1ccc(O)cc1O	0.901 (inactive)	1.55	11000	12200	10 nM (inactive)	20 AU (inactive)					
Cc1cc(O)cc(C)c1Cl	0.933 (inactive)	1.14	10100	10800	10 nM (inactive)	32 AU (inactive)					

SMILES	fold change [1, 8]	fold change [1, 9]	cell count [1, 10]	cell count [1, 11]	remaining NAD [2]	luciferase signal [3]	z-score [4, 12]	z-score [4, 13]	z-score [5]	fold fluorescence [6]	outcome [7]
COCc1c(C(C)C)nc(C(C)C)c(/C=C/[C@@H](O)C[C@@H](O)CC(=O)O)c1-c1ccc(F)cc1	1.07 (inactive)	1.46	1320	1240			-1.23 (inactive)	-0.402	-2.23 (inactive)		
NC(=O)c1ccccc1O	0.92 (inactive)	3.12	11700	12800	10 nM (inactive)	56 AU (inactive)					
COc1cc(C)nc(-n2nc(C)cc2OC)n1	0.917 (inactive) and 1.02 (inactive)	1.25 and 2.09	8860 and 9160	9670 and 8950			0.813 (inactive)	0.154	0.61 (inactive)		
CN1CCN(c2cc3c(cc2F)c(=O)c(C(=O)O)cn3-c2ccc(F)cc2)CC1	0.87 (inactive)	0.995	6840	7860	10 nM (inactive)						
O=C1OC(c2ccc(O)cc2)(c2ccc(O)cc2)c2ccccc21	0.823 (inactive)	1.14	10900	13200	10 nM (inactive)	84 AU (inactive)					
Cc1cccc(C(=O)O)c1O	0.963 (inactive)	0.915	8670	9000	10 nM (inactive)	68 AU (inactive)					
Cc1[nH]cnc1CN1CCc2c(c3ccccc3n2C)C1=O	0.98 (inactive)	1.07	9740	9940			0.685 (inactive)	0.531	-0.045 (inactive)		
COc1cc(C(=O)NC2CCCNC2)cc(OC)c1OC (stereo not given)	0.933 (inactive) and 1.06 (inactive)	1.12 and 0.508	9210 and 8810	9870 and 8310			-0.284 (inactive) and -1.2 (inactive)	-0.165 and -1.23	0.125 (inactive)		
O=c1cc(CO)occ1O	0.923 (inactive)	0.344	9020	9780			0.152 (inactive)	-0.154	1.06 (inactive)		
O=C(CCBr)N1CCN(C(=O)CCBr)CC1	0.869 (inactive)	2.68	6360	7310	10 nM (inactive)	92 AU (inactive)					
CCCCCC(C)N (stereo not given)	0.893 (inactive)	1.93	11000	12400	10 nM (inactive)						
NC(=O)c1ccc([N+](=O)[O-])cc1Cl	0.897 (inactive)	3.38	11800	13200	10 nM (inactive)	180 AU (inactive)					
CCN(CC)C(=O)c1cccc(C)c1	0.989 (inactive)	1.76	11700	11800	10 nM (inactive)	68 AU (inactive)					
CC1CCC(NC(=O)N(CCCl)N=O)CC1 (stereo not given)	0.814 (inactive)	5.15	9380	11500	10 nM (inactive)	44 AU (inactive)					
Oc1c(I)cc(I)c2cccnc12	0.894 (inactive)	1.48	10900	12200	10 nM (inactive)	16 AU (inactive)					
NC[C@H]1O[C@H](O[C@H]2[C@H](O)[C@@H](O[C@H]3O[C@H](CO)[C@@H](O)[C@H](N)[C@H]3O)[C@H](N)C[C@@H]2N)[C@H](N)[C@@H](O)[C@@H]1O	0.901 (inactive)	2.25	11700	13000	10 nM (inactive)	76 AU (inactive)					
CC(=O)NO	0.922 (inactive)	0.946	11300	12300	10 nM (inactive)	52 AU (inactive)					
CC(Cc1ccccc1)(NC(=O)CN)c1ccccc1 (stereo not given)	0.999 (inactive) and 0.923 (inactive)	2.09 and 0.645	9240 and 8260	9260 and 8950					0.32 (inactive) and -0.22 (inactive)		
CC(C)(Oc1ccc(CCNC(=O)c2ccc(Cl)cc2)cc1)C(=O)O					10 nM (inactive)	40 AU (inactive)	-0.161 (inactive) and 0.38 (inactive) and -0.46 (inactive)	-0.148 and 0.0926 and -0.592	0.225 (inactive) and 0.83 (inactive)	9.76 [at 138.2 µM] (inactive)	inactive
CC(=O)OCC(COC(C)=O)OC(C)=O	0.85 (inactive)	3.03	10700	12600	10 nM (inactive)	8 AU (inactive)					
COc1ccc(CN(CCN(C)C)c2ncccn2)cc1	0.86 (inactive)	3.03	11900	13800	10 nM (inactive)	60 AU (inactive)					
Oc1c(Cl)cc(Cl)cc1Sc1cc(Cl)cc(Cl)c1O	0.771 (inactive)	1.86	8360	10800	10 nM (inactive)	24 AU (inactive)					
Cc1cc(C)cc(OCC2CNC(=O)O2)c1 (stereo not given)	0.878 (inactive)	2.33	10800	12400	10 nM (inactive)	72 AU (inactive)					
